These results are taken from the supplement of paper PMC11417369.

± gives the standard deviation of the averaged measurements. The full ranking holds about 25,000 sequences; the median of “ln(normalized median fluorescence intensity)” is about 7.9, and the highest 2% start at about 11. The sample as a whole holds a higher share of the highest values than the screen did.

The subject of the experiment is PfAP2-I AP2 domain 3 (GST-tagged). In words: gcPBM binding intensity (ln(normalized median fluorescence intensity)); higher = stronger DNA binding. A digest of the protocol:
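Each value is the highest Masliner-normalised natural-log median intensity across replicate spots of either orientation of a probe. The probes were primer-extended double-stranded 36-bp intergenic genomic sequences on an Agilent 4 × 180k array, alongside negative controls, exposed for 1 h to GST-tagged P. falciparum DNA-binding domains expressed in E. coli. Bound protein was picked up with Alexa488 anti-GST antibody and scanned at 488 nm.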
Consider AGGTAAAAATGGTAAGTGCATTAATGATAAAAAATG, for which the “gcPBM binding intensity (ln)” value is 11.1 ± 0.18.

On to “TAATTATAATAATAACGTACATATATAAAATGGTGA [XGTACX_site8434]”, for which the “gcPBM binding intensity (ln)” value turned out to be 8.04 ± 0.34.

On to “AAATTACCCATCCATACACACATATTTTTTTTAATT [CACACA_site2189]”, for which the “gcPBM binding intensity (ln)” value stood at 7.96 ± 0.64.

For the sequence TATAAATTAAAATGTGTGCACTAAATTGAAATAGAA, the “gcPBM binding intensity (ln)” value turned out to be 11.5 ± 0.53.

Consider “ATGTAGAAGTAATGCACACATATGTATTTATATATA [CACACA_site5391]”, for which the “gcPBM binding intensity (ln)” value came to 10.9 ± 0.68.

Turning to “AATACTTTTTATTTAGTGCATAAGAAAATATAAATC [GTGCAC_site9875]”, the “gcPBM binding intensity (ln)” value was 10.9 ± 0.44.

For “TAAATATATTAAGCTTGTACATGAAAAAAAAAAAAA [XGTACX_site3264]”, the “gcPBM binding intensity (ln)” value turned out to be 8.1 ± 0.59.

For “ATATTCCTACATACAACACACGACGTTCTCATAAGA [CACACA_site231]”, the “gcPBM binding intensity (ln)” value was found to be 8.06 ± 0.66.

With CTTTTTTTGACCTTAGTGCAAATAACTATATATTAT, the “gcPBM binding intensity (ln)” value came to 10.5 ± 0.41.

In the case of “ACATATTTCCAATAATGTACATACAAAATAAGAATG [XGTACX_site2659]”, the “gcPBM binding intensity (ln)” value turned out to be 7.82 ± 0.58.

“GTTTTATAAAAAGGCGCACACATATACATAAATATA [CACACA_site1864]”: the “gcPBM binding intensity (ln)” value turned out to be 8.47 ± 0.37.

For “ATGTGAAAATAAGACACACTCAAAAGGTTTATATTA [CACACA_site4595]”, the “gcPBM binding intensity (ln)” value stood at 7.67 ± 0.43.

As for TACTATTATAAATATGTGCACTTCAATAATATACTA, the “gcPBM binding intensity (ln)” value stood at 10.4 ± 0.11.

On to “TGCACAAAATTATGCACACACCTAAAATTAATTTTT [CACACA_site5596]”, for which the “gcPBM binding intensity (ln)” value worked out at 9.98 ± 0.32.

In the case of “AAAAAATAGAATATAAAAATAAAGGAATTAAATTAA [XGTACX_negctrl_site420]”, the “gcPBM binding intensity (ln)” value was found to be 7.33 ± 0.75.

For “CATTAAAATATGAGATGTACACAATATCTATTATAT [XGTACX_site4979]”, the “gcPBM binding intensity (ln)” value was 7.82 ± 0.51.

In the case of “GTTATAACTCAAATATGTACATATTATAAAACATAT [XGTACX_site6693]”, the “gcPBM binding intensity (ln)” value was determined as 7.92 ± 0.47.

On to “GGAAACCCTCCCAAATGTACTTTTATAAAAAAATAC [XGTACX_site5502]”, for which the “gcPBM binding intensity (ln)” value amounted to 8.2 ± 0.6.

For “AAATATATAAAAGTATGTACATATGAAAAATATATA [XGTACX_site6165]”, the “gcPBM binding intensity (ln)” value is 8 ± 0.52.

On to TACATCATCTATAAGGTGCATTTTAGTTCTATTAAA, for which the “gcPBM binding intensity (ln)” value stood at 10.3 ± 0.58.

For the sequence “AGTACATTTTTGTGTGTGCACTAATATTATATACTT [GTGCAC_site9568]”, the “gcPBM binding intensity (ln)” value was found to be 11.3 ± 0.62.

As to ATATATATTATGTGTGTGCACTTTTGTTATTATTAT, the “gcPBM binding intensity (ln)” value was found to be 9.83 ± 0.014.

Turning to “TATACAACTTTATGAAGTACAAAAAGTTCTATATAT [XGTACX_site3866]”, the “gcPBM binding intensity (ln)” value amounted to 7.52 ± 0.44.

As to AATAAAAATAATATAGTGCATAATATAAGGAAAAAA, the “gcPBM binding intensity (ln)” value was found to be 11.1 ± 0.49.

On to “TATATTTATAAATGAACACACACGCAATTTGAATCG [CACACA_site3370]”, for which the “gcPBM binding intensity (ln)” value was determined as 7.89 ± 0.49.

Consider “AGGATATAAAGTTGTGCATGTCAAGTGCACCGTATT [TGCATGCA_site451]”, for which the “gcPBM binding intensity (ln)” value stood at 11 ± 0.35.

For AATAAATTCATGATAGTGCAAAAATTATTTTTGTTA, the “gcPBM binding intensity (ln)” value stood at 9.49 ± 0.028.

As to TACGTCTTTTTTTTGGTGCATAATTTTTTTGTACAA, the “gcPBM binding intensity (ln)” value turned out to be 11.2 ± 0.44.

In the case of “CACTAAAAGAAACACACACACACACCCATATATATA [CACACA_site4151]”, the “gcPBM binding intensity (ln)” value turned out to be 8.44 ± 0.75.

For “GACATATATATAAAATGTACATATATATTTACATAT [XGTACX_site7822]”, the “gcPBM binding intensity (ln)” value was determined as 7.75 ± 0.33.

For “TACAACAATTTTTGCACACACCAAAACATAAAATAA [CACACA_site4964]”, the “gcPBM binding intensity (ln)” value was 9.15 ± 0.22.

As to “TTAGCAACTATTACTACACACATTTTTATATAACTT [CACACA_site6762]”, the “gcPBM binding intensity (ln)” value is 7.84 ± 0.59.

On to TATCCATTTCTTTATGTGCACATTAAATATATTTGT, for which the “gcPBM binding intensity (ln)” value was found to be 10.2 ± 0.4.

As to “TGAAATAAATAATGCACACTCTACAGATATACGTAT [CACACA_site5270]”, the “gcPBM binding intensity (ln)” value was 11.1 ± 0.66.

In the case of AAAAGTCTCTTTTTAGTGCACATTTTATTTAAATAT, the “gcPBM binding intensity (ln)” value stood at 11.32 ± 0.078.

As for “TTGTATACATAAAATGGTACAGAATATATAATTCTA [XGTACX_site7236]”, the “gcPBM binding intensity (ln)” value turned out to be 7.45 ± 0.61.

Turning to TCCTGCCTCTCTTTGGTGCGTTGTAACCCTCGAGGA, the “gcPBM binding intensity (ln)” value worked out at 10.3 ± 0.11.

With AAAAAAAAAAAAAAGGTGCAAATAAATTAACCTTAT, the “gcPBM binding intensity (ln)” value was 11.4 ± 0.44.

With “TTATAAAAAAAAAAAAAAAAGAAAATGAATTCACGA [CACACA_negctrl_site1248]”, the “gcPBM binding intensity (ln)” value is 8.19 ± 0.3.

“ATTTATATAAAGAATGTACACACAGAAATGCACCCA [CACACA_site8715]”: the “gcPBM binding intensity (ln)” value was 11 ± 0.83.

On to “CATATTCCCCCCCACACACACACACCCATACATACC [CACACA_site2303]”, for which the “gcPBM binding intensity (ln)” value came to 11.2 ± 0.44.

As to “TATTTATGCACGCGTGCACACACATATGAAAAAAGG [CACACA_site9090]”, the “gcPBM binding intensity (ln)” value worked out at 11.1 ± 0.59.

In the case of AAAAATTAACAAAAGGTGCAATTTATTTATTAACGG, the “gcPBM binding intensity (ln)” value came to 10.3 ± 0.5.

On to “TATATCATTATATAAACACACAATATGTTTTTTATA [CACACA_site3781]”, for which the “gcPBM binding intensity (ln)” value turned out to be 7.42 ± 0.54.

For TTTTGTTATTTTTCAGTGCAATATGATAATAATATA, the “gcPBM binding intensity (ln)” value stood at 10.5 ± 0.46.

With “AAAAAAAAATAATATTGTACACACATAAATTCTTTG [XGTACX_site4315]”, the “gcPBM binding intensity (ln)” value turned out to be 7.51 ± 0.47.

For “ATTTATTTTATATGTTGTACAAACATTTTAAAACAT [XGTACX_site6919]”, the “gcPBM binding intensity (ln)” value was 7.79 ± 0.38.

On to “CATTATTATGATAGTTGTACAATTTTTATAAAAAAT [XGTACX_site4411]”, for which the “gcPBM binding intensity (ln)” value was found to be 7.93 ± 0.35.

For ATTATTATTAATCTTGTGCACATATATTTTAATTAG, the “gcPBM binding intensity (ln)” value is 10.6 ± 0.23.
